Source: PubChem BioAssay (Tox21)
Several values for one entry are separate records, joined by “and”; a condition that tells them apart may be missing. Identical values can stand only once. Records with an inconclusive call do not appear. Where a call stands in place of a potency, no number is given. Activity calls are given as the source filed them. Calls follow the shape of the full dose curve.

experiment: p53 small molecule agonists, cell-based qHTS assay with rat liver microsomes: qHTS cell viability counter screen (AID 1963580); conditions: p53RE-bla HCT-116 + rat microsomes, ATP viability, 16 h; series mostly up to 66 µM; also: nearly all actives have a fitted effect of over 45% in size
Source text: National Center for Advancing Translational Sciences [NCATS]
Division of Preclinical Innovation [DPI]
U.S. Environmental Protection Agency [EPA]
National Institutes of Environmental Health Sciences [NIEHS]
National Toxicology Program [NTP]
U.S. Food and Drug Administration [FDA]
p53, a tumor suppressor protein, is activated following cellular insult, including DNA damage and other cellular stresses. The activation of p53 regulates cell fate by inducing DNA repair, cell cycle arrest, apoptosis, or cellular senescence. The activation of p53, therefore, is a good indicator of DNA damage and other cellular stresses. The CellSensor p53RE-bla HCT-116 cell line contains a stably integrated beta-lactamase reporter gene under control of the p53 response elements. The activation of the reporter gene under culture conditions can be detected by fluorescence intensity. This cell line was used to screen the Tox21 10K compound library in the condition of presence of rat liver microsomes and to identify agonists that activate the p53 signaling pathway after in vitro metabolic activation (Ooka et al., Archive of Toxicology 96:1975-1987, 2022). The cytotoxicity of the Tox21 compound library against the p53 RE-bla HCT-116 cell line was tested in parallel by measuring the intra cellular ATP content in the same wells.
Tox21 Assay Protocol Summary:
The p53RE-bla cells were dispensed at 4,000cells/3ul/well in 1536-well black-clear bottom plates. After the assay plates were incubated at 37 C, 5% CO2 incubator for 5 hours, 23 nL of compounds dissolved in DMSO, positive controls or DMSO only was transferred to the assay plate. Following compound addition, 3 uL of rat liver microsomes (Molecular Toxicology, Boone, NC) at final concentration of 0.5 mg/mL and 1uL of B-Nicotinamide adenine dinucleotide 2'-phosphate (NADPH) at final concentration of 0.5 mg/mL were transferred to the assay plate. The plates were incubated at 37 C for 16 hours. 1 uL of LiveBLAzer detection mixture was added to each well and the plates were incubated at room temperature in the dark for 2 h. Fluorescence intensity at 460 and 530 nm emission and 405 nm excitation were measured by an Envision plate reader. For cell viability readout that measures cytotoxicity, 4 ul/well of CellTiter-Glo reagent was added into the assay plates using a Flying Reagent Dispenser. After 30 min incubation at room temperature, the luminescence intensity in the plates was measured using a ViewLux plate reader.
Potency is read from the fitted curve at half-maximal effect.

Question: With `OC[C@]1(O)OC[C@@H](O)[C@H](O)[C@@H]1O` as the compound, how does the Potency read?
Answer: The Potency was “inactive”.

Question: For `CC(C)(C)C1CCC(O)CC1` (stereo not given), which Potency is on record?
Answer: Its Potency is “inactive”.

Question: Which Potency does the source give for `Oc1c(Cl)cc(Cl)c(Cl)c1Cc1c(O)c(Cl)cc(Cl)c1Cl` here?
Answer: Its Potency is 18.2 µM (active) and 32.4 µM (active).

Question: For `CC1=CC(C)(C)Nc2ccccc21`, which Potency is on record?
Answer: The Potency was “inactive”.

Question: With `c1ccc2c(c1)c1cccc3ccc4cccc2c4c31` as the compound, how does the Potency read?
Answer: Its Potency is “inactive”.

Question: For `ClC/C=C/CCl`, which Potency is on record?
Answer: Its Potency is “inactive”.

Question: For `C=CC[N+](C)(C)CC=C`, which Potency is on record?
Answer: The Potency was “inactive”.

Question: Which Potency does the source give for `C=CC(=O)OCCCCCCCC(C)C` here?
Answer: The Potency was “inactive”.

Question: With `Brc1nc2ccccc2s1` as the compound, how does the Potency read?
Answer: The Potency was “inactive”.

Question: For `CC1=NN(c2ccccc2)C(=O)C1`, which Potency is on record?
Answer: The Potency was “inactive”.

Question: With `CCOC(=O)CC(=O)OCC` as the compound, how does the Potency read?
Answer: The Potency was “inactive”.

Question: Which Potency does the source give for `CC(C)NCC(O)c1ccc(O)c(O)c1` (stereo not given) here?
Answer: The Potency was “inactive”.

Question: With `CC(C)c1cccc(C(C)C)c1` as the compound, how does the Potency read?
Answer: The Potency was “inactive”.

Question: With `CCCCCCCCCCCCc1ccccc1O` as the compound, how does the Potency read?
Answer: Its Potency is “inactive”.

Question: For `NC(CO)(CO)CO`, which Potency is on record?
Answer: The Potency was “inactive”.

Question: With `C1CCCNCC1` as the compound, how does the Potency read?
Answer: Its Potency is “inactive”.

Question: With `CC1(C)CC(N=C=O)CC(C)(CN=C=O)C1` (stereo not given) as the compound, how does the Potency read?
Answer: Its Potency is “inactive”.

Question: For `c1ccc2[nH]c(-c3cscn3)nc2c1`, which Potency is on record?
Answer: The Potency was “inactive”.

Question: With `CC(=O)[C@H]1CC[C@H]2[C@@H]3CC=C4C[C@@H](O)CC[C@]4(C)[C@H]3CC[C@]12C` as the compound, how does the Potency read?
Answer: The Potency was “inactive”.

Question: With `CCNc1cccc(C)c1` as the compound, how does the Potency read?
Answer: Its Potency is “inactive”.

Question: Which Potency does the source give for `COc1ccc([N+](=O)[O-])cc1N` here?
Answer: Its Potency is “inactive”.

Question: With `CCCC(=O)O` as the compound, how does the Potency read?
Answer: Its Potency is “inactive”.

Question: For `OCCCc1ccccc1`, which Potency is on record?
Answer: Its Potency is “inactive”.

Question: With `O=C(O)Cc1c[nH]c2ccccc12` as the compound, how does the Potency read?
Answer: The Potency was “inactive”.

Question: For `CC(C)OC(=O)COc1ccc(Cl)cc1Cl`, which Potency is on record?
Answer: Its Potency is “inactive”.

Question: With `Cc1ccc2ncccc2c1` as the compound, how does the Potency read?
Answer: Its Potency is “inactive”.

Question: With `FC(F)(F)c1ccc(Cl)c(Cl)c1` as the compound, how does the Potency read?
Answer: The Potency was “inactive”.

Question: With `CC(=O)CCC(=O)O` as the compound, how does the Potency read?
Answer: The Potency was “inactive”.

Question: Which Potency does the source give for `Cc1c(N(C)CS(=O)(=O)O)c(=O)n(-c2ccccc2)n1C` here?
Answer: Its Potency is “inactive”.

Question: For `COc1ccc(Cl)cc1C(=O)NCCc1ccc(S(=O)(=O)NC(=O)NC2CCCCC2)cc1`, which Potency is on record?
Answer: Its Potency is “inactive”.

Question: Which Potency does the source give for `O=C(c1ccccc1)c1ccc(O)c(O)c1O` here?
Answer: The Potency was “inactive”.

Question: Which Potency does the source give for `O=C(CC(C(=O)OC1CCCCC1)S(=O)(=O)O)OC1CCCCC1` (stereo not given) here?
Answer: Its Potency is “inactive”.

Question: Which Potency does the source give for `CCCCCCCCCCC=CC1CC(=O)OC1=O` (stereo not given) here?
Answer: Its Potency is “inactive”.

Question: For `OCCOCCOCCOCCO`, which Potency is on record?
Answer: Its Potency is “inactive”.

Question: Which Potency does the source give for `Nc1ccc(S(=O)(=O)c2ccc(N)cc2)cc1` here?
Answer: The Potency was “inactive”.

Question: For `CCCCC1(COC(=O)CCC(=O)O)C(=O)N(c2ccccc2)N(c2ccccc2)C1=O`, which Potency is on record?
Answer: The Potency was “inactive”.

Question: Which Potency does the source give for `N=C(N)c1ccc(OCCCCCOc2ccc(C(=N)N)cc2)cc1` here?
Answer: The Potency was “inactive”.

Question: For `O=C(Cl)c1c(Cl)c(Cl)c(C(=O)Cl)c(Cl)c1Cl`, which Potency is on record?
Answer: Its Potency is “inactive”.

Question: With `CCCCCCCCCCCCCCCC(=O)O` as the compound, how does the Potency read?
Answer: Its Potency is “inactive”.

Question: With `Cc1ccc(S(=O)(=O)Oc2ccc(N=Nc3ccc(-c4ccc(N=Nc5c(O)ccc6cc(S(=O)(=O)O)cc(S(=O)(=O)O)c56)c(C)c4)cc3C)cc2)cc1` as the compound, how does the Potency read?
Answer: Its Potency is “inactive”.
